Measurements taken from PubChem BioAssay.
For some assays here: Entries with a potency or affinity are not part of this list. The source made the active and inactive calls. Unless noted, the rule behind the calls is not given here.

Experiments:
[1] = antimalarial activity against Dd2 strain (AID 2302;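 active = growth inhibition above 50% at the single 2 µM test dose, taken to imply half-maximal potency below 2 µM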;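 note: 0% = DMSO untreated growth and 100% = chloroquine plus artemisinin killed control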); settings: P. falciparum Dd2 in RBCs, LDH growth readout, 72 h; at 2 µM; active compounds read high
[2] = human hepatoma cell viability loss – ATP luminescence, cytotoxicity control for P. falciparum antimalarial project, primary screen (AID 2303;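 active = inhibition above 50%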;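 note: 0% = DMSO wells and 100% = digitonin-killed cells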); settings: HepG2 viability, 24-48 h, at 10 µM, active compounds read high
[3] = molecular target: L-lactate dehydrogenase (Plasmodium falciparum (isolate CDC / Honduras)) (UniProt Q27743); assay: PfLDH activity inhibition – cell lysate, 3D7 strain, counter-screen for P. falciparum growth inhibition project (AID 2304);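 note: 0% = vehicle and 100% = reference inhibitor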; settings: P. falciparum 3D7 crude extract, LDH APAD/NBT absorbance; at 2 µM; active compounds read high
[4] = inhibition of 3D7 malaria parasite growth – strain 3D7 (AID 2306);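 note: 0% = DMSO wells and 100% = chloroquine plus artemisinin control wells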; settings: P. falciparum 3D7 erythrocytic growth, LDH absorbance, 72 h; at 2 µM; active compounds read high
[5] = molecular target: Calcium-dependent protein kinase 1 (Plasmodium falciparum (isolate 3D7)) (UniProt P62344); assay: PfCDPK1 kinase inhibitors, biochemical, TCAMS library (AID 1159585; cut-off not given, nearly all actives have IC50 up to about 0.98 µM;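 note: inhibitors leave more ATP so luminescence rises with inhibition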); settings: recombinant PfCDPK1, Kinase-Glo ATP depletion luminescence
[6] = molecular target: Plasmodium falciparum protein kinase 6 (PK6, PF3D7_1337100) (UniProt Q8IDW1); assay: PfPK6 kinase inhibitors, biochemical, TCAMS library (AID 1159586); settings: recombinant PfPK6, Kinase-Glo ATP depletion luminescence
[7] = molecular target: Protein kinase 7 (PK7), Plasmodium falciparum 3D7 (PF3D7_0213400) (UniProt Q7YTF7); assay: inhibition of Plasmodium PK7 catalytic activity – biochemical, TCAMS antimalarial set, Kinase-Glo luminescence (AID 1159587); settings: recombinant PfPK7, Kinase-Glo ATP depletion luminescence
[8] = molecular target: Calcium-dependent protein kinase 4 (Plasmodium falciparum (isolate 3D7)) (UniProt Q8IBS5); assay: PfCDPK4 kinase inhibitors, biochemical, TCAMS library (AID 1159588; cut-off not given, nearly all actives have IC50 up to about 0.91 µM); settings: recombinant PfCDPK4, Kinase-Glo ATP depletion luminescence
Sequence of Calcium-dependent protein kinase 4 (Plasmodium falciparum (isolate 3D7)) (Q8IBS5 whole entry, looked up): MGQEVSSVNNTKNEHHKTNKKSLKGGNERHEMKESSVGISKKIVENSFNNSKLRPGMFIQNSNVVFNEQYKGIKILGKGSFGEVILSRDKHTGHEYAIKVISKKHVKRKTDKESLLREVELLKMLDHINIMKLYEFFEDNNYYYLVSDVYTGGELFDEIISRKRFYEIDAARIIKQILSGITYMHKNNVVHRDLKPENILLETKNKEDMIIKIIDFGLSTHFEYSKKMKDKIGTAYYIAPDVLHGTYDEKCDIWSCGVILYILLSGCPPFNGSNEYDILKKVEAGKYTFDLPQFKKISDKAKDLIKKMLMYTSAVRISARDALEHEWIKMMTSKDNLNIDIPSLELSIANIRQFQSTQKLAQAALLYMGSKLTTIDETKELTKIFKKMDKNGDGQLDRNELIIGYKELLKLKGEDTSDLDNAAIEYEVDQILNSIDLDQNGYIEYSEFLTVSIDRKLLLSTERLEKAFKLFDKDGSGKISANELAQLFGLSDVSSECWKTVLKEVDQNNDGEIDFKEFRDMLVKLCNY

Sequence of Protein kinase 7 (PK7), Plasmodium falciparum 3D7 (PF3D7_0213400) (Q7YTF7 1-343): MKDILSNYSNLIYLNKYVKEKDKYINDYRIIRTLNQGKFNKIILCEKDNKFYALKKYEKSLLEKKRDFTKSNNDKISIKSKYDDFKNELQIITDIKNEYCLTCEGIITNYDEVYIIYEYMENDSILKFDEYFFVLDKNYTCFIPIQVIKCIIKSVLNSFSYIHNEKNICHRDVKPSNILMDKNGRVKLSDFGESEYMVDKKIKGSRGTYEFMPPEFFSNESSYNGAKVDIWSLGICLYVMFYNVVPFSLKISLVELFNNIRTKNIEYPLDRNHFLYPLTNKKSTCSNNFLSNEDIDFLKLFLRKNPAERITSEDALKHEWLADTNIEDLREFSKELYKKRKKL
Sequence of Calcium-dependent protein kinase 1 (Plasmodium falciparum (isolate 3D7)) (P62344 whole entry, looked up): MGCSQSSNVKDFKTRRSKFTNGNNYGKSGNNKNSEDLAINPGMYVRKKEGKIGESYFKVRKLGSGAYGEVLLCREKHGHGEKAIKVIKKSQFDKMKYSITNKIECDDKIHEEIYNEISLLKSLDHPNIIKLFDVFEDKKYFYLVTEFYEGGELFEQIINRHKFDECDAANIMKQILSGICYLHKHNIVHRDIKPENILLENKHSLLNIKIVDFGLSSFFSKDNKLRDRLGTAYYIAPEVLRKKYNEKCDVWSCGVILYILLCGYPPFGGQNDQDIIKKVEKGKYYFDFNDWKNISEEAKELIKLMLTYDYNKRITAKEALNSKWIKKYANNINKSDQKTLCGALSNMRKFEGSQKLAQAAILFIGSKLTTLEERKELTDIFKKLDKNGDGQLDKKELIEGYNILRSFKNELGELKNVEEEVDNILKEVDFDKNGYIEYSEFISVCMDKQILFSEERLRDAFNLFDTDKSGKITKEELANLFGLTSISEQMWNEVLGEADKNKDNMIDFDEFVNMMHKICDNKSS
Sequence of Plasmodium falciparum protein kinase 6 (PK6, PF3D7_1337100) (Q8IDW1 1-305): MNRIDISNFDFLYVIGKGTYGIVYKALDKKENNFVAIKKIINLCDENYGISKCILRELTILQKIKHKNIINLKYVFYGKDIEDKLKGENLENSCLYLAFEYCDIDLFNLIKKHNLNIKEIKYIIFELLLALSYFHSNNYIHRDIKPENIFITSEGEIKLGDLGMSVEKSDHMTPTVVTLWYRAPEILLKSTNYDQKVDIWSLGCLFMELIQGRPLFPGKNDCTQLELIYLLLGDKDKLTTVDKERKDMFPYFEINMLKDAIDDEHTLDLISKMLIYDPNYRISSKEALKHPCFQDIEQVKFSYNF
Sequence of L-lactate dehydrogenase (Plasmodium falciparum (isolate CDC / Honduras)) (Q27743 whole entry, looked up): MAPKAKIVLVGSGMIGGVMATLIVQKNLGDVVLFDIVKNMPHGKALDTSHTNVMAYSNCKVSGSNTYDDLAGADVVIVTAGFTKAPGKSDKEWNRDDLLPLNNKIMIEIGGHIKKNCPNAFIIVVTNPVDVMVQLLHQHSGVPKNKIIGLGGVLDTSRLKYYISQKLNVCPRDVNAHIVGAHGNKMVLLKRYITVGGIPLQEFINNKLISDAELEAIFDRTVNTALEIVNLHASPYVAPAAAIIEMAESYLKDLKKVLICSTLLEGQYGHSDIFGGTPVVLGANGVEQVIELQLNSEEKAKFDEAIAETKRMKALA

CC1(C)N=C(N)N=C(N)N1c1ccc(Oc2ccc(Cl)cc2)c(Cl)c1
active: growth inhibition [4] 97%
inactive: growth inhibition [1] 20% | inhibition [2] 13% | inhibition [3] -2% | outcome [5] | outcome [6] | outcome [7] | outcome [8]

O=C(Nc1cccnc1)c1cc(-c2cccnc2)nc2ccc(Br)cc12
active: growth inhibition [1] 60% | growth inhibition [4] 99%
inactive: inhibition [2] 9% | inhibition [3] 1% | outcome [5] | outcome [6] | outcome [7] | outcome [8]

CN1CCN(c2ccnc3ccc(NC(=O)Cc4cccc(Cl)c4Cl)cc23)CC1
inactive: inhibition [2] 8% | inhibition [3] 3% | outcome [5] | outcome [6] | outcome [7] | outcome [8]
active: growth inhibition [1] 64% | growth inhibition [4] 102%

COc1ccc(C2C(C(=O)Nc3ccc4c(c3)OCO4)c3cc(OC)c(OC)cc3C(=O)N2C)cc1 (stereo not given)
active: growth inhibition [1] 54% | growth inhibition [4] 89%
inactive: inhibition [2] 12% | inhibition [3] -4% | outcome [5] | outcome [6] | outcome [7] | outcome [8]

c1cc(C2=N[C@H]3CCCC[C@@H]3N2)ccc1OCCCOc1ccc(C2=N[C@@H]3CCCC[C@H]3N2)cc1
active: growth inhibition [1] 64% | growth inhibition [4] 99%
inactive: inhibition [2] -7% | inhibition [3] -3% | outcome [5] | outcome [6] | outcome [7] | outcome [8]

CCCc1cc(Cc2cnc(N)nc2N)ccc1OCCCCCC(=O)O
active: growth inhibition [4] 97%
inactive: growth inhibition [1] -2% | inhibition [2] 3% | inhibition [3] 1% | outcome [5] | outcome [6] | outcome [7] | outcome [8]

CC(C)NCc1cccc(-c2cccc(NC(=O)c3ccc(C#N)cc3)c2)c1
active: growth inhibition [4] 97%
inactive: growth inhibition [1] 20% | inhibition [2] 18% | inhibition [3] 0% | outcome [5] | outcome [6] | outcome [7] | outcome [8]

Cc1cc(F)ccc1Nc1nc(N(C)c2ccccc2)c2cccc(OCCO)c2n1
active: growth inhibition [1] 94% | growth inhibition [4] 95%
inactive: inhibition [2] 34% | inhibition [3] 0% | outcome [5] | outcome [6] | outcome [7] | outcome [8]

COc1ccc(CNC(=O)c2cnc3c(O)cccc3c2Nc2cccc(NC(=O)c3ccc(Cl)c([N+](=O)[O-])c3)c2)cc1
active: growth inhibition [4] 86%
inactive: growth inhibition [1] 21% | inhibition [2] 48% | inhibition [3] 1% | outcome [5] | outcome [6] | outcome [7] | outcome [8]

C=C[C@]1(C)C[C@@H](OC(=O)CNC[C@@H](O)CN2C[C@H](c3ccnc4ccc(OC)nc34)OC2=O)[C@]2(C)[C@H](C)CC[C@]3(CCC(=O)[C@H]32)[C@@H](C)[C@@H]1O
active: growth inhibition [1] 82% | growth inhibition [4] 89%
inactive: inhibition [2] 0% | inhibition [3] -3% | outcome [5] | outcome [6] | outcome [7] | outcome [8]

O=C(CN1CCN(C(C(=O)Nc2cc(C(F)(F)F)ccc2Cl)c2ccccc2)CC1)NC1CC1 (stereo not given)
active: growth inhibition [1] 93% | growth inhibition [4] 95%
inactive: inhibition [2] -6% | inhibition [3] -3% | outcome [5] | outcome [6] | outcome [7] | outcome [8]

CC(C)C(=O)NC(Nc1ccc([N+](=O)[O-])cc1)C(Cl)(Cl)Cl (stereo not given)
active: growth inhibition [1] 84% | growth inhibition [4] 97%
inactive: inhibition [2] 7% | inhibition [3] -6% | outcome [5] | outcome [6] | outcome [7] | outcome [8]

CC(=O)c1ccc(N2CCN(C(=O)Nc3ccc(Cl)cc3)CC2)cc1
active: growth inhibition [4] 97%
inactive: growth inhibition [1] 0% | inhibition [2] 4% | inhibition [3] 0% | outcome [5] | outcome [6] | outcome [7] | outcome [8]

O=C(CCc1cnc[nH]1)Nc1ccc(-c2cccc(-c3nc4ccccc4[nH]3)c2)cc1
inactive: growth inhibition [1] 42% | inhibition [2] 12% | inhibition [3] 4% | outcome [5] | outcome [6] | outcome [7] | outcome [8]
active: growth inhibition [4] 101%

CN1CCN(Cc2cccc(-c3cc4nccc(Nc5ccc(Oc6ccccc6)cc5)c4cc3Cl)c2)CC1
active: growth inhibition [1] 96% | growth inhibition [4] 101%
inactive: inhibition [2] 10% | inhibition [3] -3% | outcome [5] | outcome [6] | outcome [7] | outcome [8]

CN(C)CCC1CCN(CCS(=O)(=O)c2cccc(Nc3ccc(-c4cccc(F)c4)cn3)c2)CC1
inactive: inhibition [3] 5% | outcome [5] | outcome [6] | outcome [7] | outcome [8]
active: growth inhibition [1] 59% | inhibition [2] 94% | growth inhibition [4] 100%

CC(C)(C)c1ccc(NC(=O)c2ccc(CN3CCCN(Cc4cccc(F)c4)CC3)cc2)cc1
inactive: growth inhibition [1] 8% | inhibition [3] -2% | outcome [5] | outcome [6] | outcome [7] | outcome [8]
active: inhibition [2] 51% | growth inhibition [4] 90%

O=C(/C=C/c1ccc(Cl)c(Cl)c1)NCCCCCCN1CCN(C(=O)Nc2cc(Cl)nc(Cl)c2)CC1
active: growth inhibition [4] 102%
inactive: growth inhibition [1] 0% | inhibition [2] 15% | inhibition [3] -2% | outcome [5] | outcome [6] | outcome [7] | outcome [8]

COc1ccc(CNCCCCCCNCCc2ccc(Cl)cc2)cc1OC
active: growth inhibition [4] 96%
inactive: growth inhibition [1] 0% | inhibition [2] 21% | inhibition [3] 0% | outcome [5] | outcome [6] | outcome [7] | outcome [8]

CC(=O)Nc1nc(C(=O)Nc2ccc(-c3cccc(-c4nc5ccc(C(F)(F)F)cc5[nH]4)c3)cc2)cs1
inactive: inhibition [3] -2% | outcome [5] | outcome [6] | outcome [7] | outcome [8]
active: growth inhibition [1] 97% | inhibition [2] 79% | growth inhibition [4] 101%

COc1ccc(CNc2ccnc3cc(OC)ccc23)cc1
inactive: inhibition [2] 7% | inhibition [3] -7% | outcome [5] | outcome [6] | outcome [7] | outcome [8]
active: growth inhibition [1] 74% | growth inhibition [4] 100%

O=C(/C=C/c1ccc(Cl)c(Cl)c1)NCCCCCN1CCC(NC(=O)Nc2ccc(C(F)(F)F)cc2)C1 (stereo not given)
inactive: growth inhibition [1] 6% | inhibition [2] 11% | inhibition [3] -2% | outcome [5] | outcome [6] | outcome [7] | outcome [8]
active: growth inhibition [4] 100%

N#CN1CC[C@@H](NS(=O)(=O)Cc2ccc(Cl)c(Cl)c2)C1
active: growth inhibition [1] 94% | growth inhibition [4] 94%
inactive: inhibition [2] 13% | inhibition [3] -3% | outcome [5] | outcome [6] | outcome [7] | outcome [8]

CN(C)c1ccc2c(c1)Sc1cc(N(C)C)ccc1N2C(=O)CCCC(=O)O
inactive: inhibition [2] -4% | inhibition [3] -6% | outcome [5] | outcome [6] | outcome [7] | outcome [8]
active: growth inhibition [1] 81% | growth inhibition [4] 96%

CCOc1cc(Cc2cnc(N)nc2N)cc(OCC)c1-n1cccc1
inactive: growth inhibition [1] -1% | inhibition [2] -1% | inhibition [3] -2% | outcome [5] | outcome [6] | outcome [7] | outcome [8]
active: growth inhibition [4] 98%

COc1ccc(CCNCCCCCCNCCc2ccc(OC)c(OC)c2Cl)c(Cl)c1OC
inactive: growth inhibition [1] -2% | inhibition [2] 19% | inhibition [3] 1% | outcome [5] | outcome [6] | outcome [7] | outcome [8]
active: growth inhibition [4] 96%

Cc1[nH]c2ccccc2c1C(=O)C(C)Sc1nnc(-c2ccccc2F)o1 (stereo not given)
inactive: inhibition [2] 24% | inhibition [3] -2% | outcome [5] | outcome [6] | outcome [7] | outcome [8]
active: growth inhibition [1] 99% | growth inhibition [4] 99%

O=C1CN(C(=O)CCC2CCCC2)C(c2ccc(F)cc2)c2cc(F)ccc2N1 (stereo not given)
inactive: inhibition [2] 12% | inhibition [3] -5% | outcome [5] | outcome [6] | outcome [7] | outcome [8]
active: growth inhibition [1] 75% | growth inhibition [4] 100%

COCCNCc1cccc(-c2cccc(CNC3CCN(Cc4ccccc4)CC3)c2)c1
inactive: inhibition [2] 28% | inhibition [3] -4% | outcome [5] | outcome [6] | outcome [7] | outcome [8]
active: growth inhibition [1] 99% | growth inhibition [4] 101%

CCN(CC)CCOc1ccc(C(O)(C#CC(O)(c2ccccc2)c2ccc(OCCN(CC)CC)cc2)c2ccccc2)cc1 (stereo not given)
inactive: inhibition [3] 4% | outcome [5] | outcome [6] | outcome [7] | outcome [8]
active: growth inhibition [1] 99% | inhibition [2] 81% | growth inhibition [4] 99%

CCCC/C=C(\Cl)c1ccc(O)c2c1C[C@H]1C[C@H]3[C@H](N(C)C)C(=O)C(C(N)=O)=C(O)[C@@]3(O)C(=O)C1=C2O
active: growth inhibition [1] 98% | growth inhibition [4] 90%
inactive: inhibition [2] 16% | inhibition [3] -4% | outcome [5] | outcome [6] | outcome [7] | outcome [8]

CCc1cc(-c2onc(C)c2-c2cc3ccccc3o2)c(O)cc1OC
inactive: growth inhibition [1] 33% | inhibition [2] 48% | inhibition [3] -2% | outcome [5] | outcome [6] | outcome [7] | outcome [8]
active: growth inhibition [4] 95%

Cc1cc(C(=O)Nc2ccc(OCc3ccccc3)cc2)on1
active: growth inhibition [1] 89% | growth inhibition [4] 87%
inactive: inhibition [2] 1% | inhibition [3] 1% | outcome [5] | outcome [6] | outcome [7] | outcome [8]

O=C(Nc1ccc(Cl)cc1)N[C@H]1CCN(Cc2ccc(OCCCN3CCCCC3)cc2)C1
inactive: growth inhibition [1] -1% | inhibition [2] 29% | inhibition [3] -2% | outcome [5] | outcome [6] | outcome [7] | outcome [8]
active: growth inhibition [4] 103%

NC1=NC(c2ccccc2)(c2ccccc2)C(=O)N1CC=Cc1ccccc1
active: growth inhibition [1] 70% | growth inhibition [4] 98%
inactive: inhibition [2] 23% | inhibition [3] -3% | outcome [5] | outcome [6] | outcome [7] | outcome [8]

CC(C)(C)c1ccc(C(=O)Nc2ccc3nc4c(c(N)c3c2)CCCC4)cc1
inactive: inhibition [2] 21% | inhibition [3] -4% | outcome [5] | outcome [6] | outcome [7] | outcome [8]
active: growth inhibition [1] 99% | growth inhibition [4] 100%

COc1ccc(CCc2ccc(-c3c(C)[nH]c(C)c(Cl)c3=O)cc2)cc1OC
inactive: inhibition [2] -5% | inhibition [3] -7% | outcome [5] | outcome [6] | outcome [7] | outcome [8]
active: growth inhibition [1] 97% | growth inhibition [4] 99%

CCc1cc(NC2CCN(C)CC2)nc(Nc2cccc(OC)c2)n1
inactive: growth inhibition [1] 37% | inhibition [2] 22% | inhibition [3] -6% | outcome [5] | outcome [6] | outcome [7] | outcome [8]
active: growth inhibition [4] 93%

CCn1c(Sc2ccc(C#N)c([N+](=O)[O-])c2)nnc1-c1cc(OC)cc(OC)c1
active: growth inhibition [1] 82% | growth inhibition [4] 93%
inactive: inhibition [2] 7% | inhibition [3] -2% | outcome [5] | outcome [6] | outcome [7] | outcome [8]

CS(=O)(=O)c1ccccc1CNC(=O)c1ccc(-c2ccc(-c3nc4ccc(C(F)(F)F)cc4[nH]3)s2)cc1
active: growth inhibition [1] 76% | inhibition [2] 90% | growth inhibition [4] 96%
inactive: inhibition [3] 9% | outcome [5] | outcome [6] | outcome [7] | outcome [8]
